# Screen size: about 2,000 compounds; about 110 (5.5%) showed an effect of 50% or more. What follows is part of a selection rich in strong results, with near analogues and random picks from the rest. Residues, ends and D or L forms follow the SMILES beside them. *: point of attachment. pNA = O=[N+]([O-])c1ccc(N*)cc1; Boc = CC(C)(C)OC(=O)*
# Biological target: Genome polyprotein (dengue virus type 2) (UniProt P29990)
# [1] = Thailand/16681/1984, Concentration 25.0 uM, Number of replicates 1.0
smiles,measurement,setting,value
CCCCCNC(=O)c1cc(Cl)ccc1NS(=O)(=O)c1ccc(Oc2ccccc2Cl)cc1,inhibition,"Thailand/16681/1984, Concentration 49.5 uM, Number of replicates 2.0, Standard deviation 0.23227296801747743 %",78.7%
same,inhibition,"Thailand/16681/1984, Concentration 99.01 uM, Number of replicates 2.0, Standard deviation 0.006678758202430312 %",76.9%
same,inhibition,"Thailand/16681/1984, Concentration 198.0 uM, Number of replicates 2.0, Standard deviation 0.04271599955318515 %",65.6%
CC[C@H](C#N)NC(=O)c1cc(Cl)ccc1NS(=O)(=O)c1ccc(Oc2ccccc2Cl)cc1,inhibition,"Thailand/16681/1984, Concentration 49.5 uM, Number of replicates 2.0, Standard deviation 0.706613157296788 %",44.6%
same,inhibition,"Thailand/16681/1984, Concentration 99.01 uM, Number of replicates 2.0, Standard deviation 0.473003628419333 %",22.1%
same,inhibition,"Thailand/16681/1984, Concentration 198.0 uM, Number of replicates 2.0, Standard deviation 1.2548162043536224 %",2.91%
COC[C@@H](C)CNC(=O)c1cc(Cl)ccc1NS(=O)(=O)c1ccc(Oc2ccccc2Cl)cc1,inhibition,"Thailand/16681/1984, Concentration 49.5 uM, Number of replicates 2.0, Standard deviation 0.2816677257730929 %",82.2%
same,inhibition,"Thailand/16681/1984, Concentration 99.01 uM, Number of replicates 2.0, Standard deviation 0.03025941418209339 %",83.8%
same,inhibition,"Thailand/16681/1984, Concentration 198.0 uM, Number of replicates 2.0, Standard deviation 0.3452939569842909 %",76.9%
CNC(=O)[C@@H](C)CNS(=O)(=O)c1ccc(Oc2ccccc2Cl)cc1,inhibition,"Thailand/16681/1984, Concentration 49.5 uM, Number of replicates 2.0, Standard deviation 0.8337442367954725 %",-0.747%
same,inhibition,"Thailand/16681/1984, Concentration 99.01 uM, Number of replicates 2.0, Standard deviation 0.25212885411314173 %",0.957%
same,inhibition,"Thailand/16681/1984, Concentration 198.0 uM, Number of replicates 2.0, Standard deviation 0.23111814436827896 %",2.51%
CC(C)CNC(=O)c1cc(Cl)ccc1NS(=O)(=O)c1ccc(Oc2ccccc2Cl)cc1,inhibition,"Thailand/16681/1984, Concentration 49.5 uM, Number of replicates 2.0, Standard deviation 0.23411798845789034 %",89.6%
same,inhibition,"Thailand/16681/1984, Concentration 99.01 uM, Number of replicates 2.0, Standard deviation 0.14645254355523077 %",88.7%
same,inhibition,"Thailand/16681/1984, Concentration 198.0 uM, Number of replicates 2.0, Standard deviation 0.2542297902177128 %",84.4%
CC(C)Nc1nc2cc(NCc3cccc(C(N)=O)c3)ccc2[nH]1,inhibition,"Thailand/16681/1984, Concentration 49.5 uM, Number of replicates 2.0, Standard deviation 0.023235641877752903 %",-0.517%
same,inhibition,"Thailand/16681/1984, Concentration 99.01 uM, Number of replicates 2.0, Standard deviation 0.06423980503181957 %",1.24%
same,inhibition,"Thailand/16681/1984, Concentration 198.0 uM, Number of replicates 2.0, Standard deviation 0.8255495407458023 %",3.31%
CSCC[C@H](NC(=O)OC(C)(C)C)C(=O)N1CCC[C@H]1C(=O)Nc1ccc([N+](=O)[O-])cc1 (Boc-Met-Pro-pNA),inhibition,"Thailand/16681/1984, Concentration 49.5 uM, Number of replicates 2.0, Standard deviation 0.6934296230825803 %",10.3%
same,inhibition,"Thailand/16681/1984, Concentration 99.01 uM, Number of replicates 2.0, Standard deviation 0.4989876662884813 %",17.1%
same,inhibition,"Thailand/16681/1984, Concentration 198.0 uM, Number of replicates 2.0, Standard deviation 0.32485037523299065 %",29.3%
CNC(=O)C1CCC(Nc2nc(Cl)cc3c(F)cccc23)CC1 (stereo unspecified),inhibition,"Thailand/16681/1984, Concentration 49.95 uM, Number of replicates 2.0, Standard deviation 5.365912193998162 %",-9.93%
C[C@@H](NC(=O)C1CCN(c2ccc(C=O)cc2)CC1)c1ccc2ccccc2c1,inhibition,[1],1.94%
Cc1nn(C)nc1-c1nn(C)cc1NC(=O)c1ccccc1C(F)(F)F,inhibition,"Thailand/16681/1984, Concentration 49.5 uM, Number of replicates 2.0, Standard deviation 2.7709187614774393 %",-3.06%
same,inhibition,"Thailand/16681/1984, Concentration 99.01 uM, Number of replicates 2.0, Standard deviation 2.812620033505876 %",-2.31%
same,inhibition,"Thailand/16681/1984, Concentration 198.0 uM, Number of replicates 2.0, Standard deviation 2.009504923047635 %",-2.5%
O=Cc1ccc(N2CCC(C(=O)N3CCCCC[C@H]3c3ccco3)CC2)cc1,inhibition,[1],13.4%
Cn1oc(C(=O)Nc2cc(Cl)cc(C(=O)NC(C)(C)CO)c2)cc1=O,inhibition,"Thailand/16681/1984, Concentration 49.5 uM, Number of replicates 2.0, Standard deviation 0.8141956117621647 %",-0.341%
same,inhibition,"Thailand/16681/1984, Concentration 99.01 uM, Number of replicates 2.0, Standard deviation 1.5201786631370027 %",0.297%
same,inhibition,"Thailand/16681/1984, Concentration 198.0 uM, Number of replicates 2.0, Standard deviation 2.6564108106217375 %",1.39%
C[C@@H](O)CNC(=O)c1cc(Cl)ccc1NS(=O)(=O)c1ccc(Oc2ccccc2Cl)cc1,inhibition,"Thailand/16681/1984, Concentration 49.5 uM, Number of replicates 2.0, Standard deviation 1.4145601780552486 %",30.4%
same,inhibition,"Thailand/16681/1984, Concentration 99.01 uM, Number of replicates 2.0, Standard deviation 0.06674442365142796 %",75.7%
same,inhibition,"Thailand/16681/1984, Concentration 198.0 uM, Number of replicates 2.0, Standard deviation 0.019135343573522066 %",67%
O=Cc1ccc(N2CCC(C(=O)Nc3ncc(C(F)(F)F)cc3Cl)CC2)cc1,inhibition,[1],11.8%
Cc1cc(CO)c2cccc(Cc3cccc(C(=O)NCc4c(C)noc4C)c3)c2n1,inhibition,"Thailand/16681/1984, Concentration 49.95 uM, Number of replicates 2.0, Standard deviation 0.7006856245222158 %",1.58%
same,inhibition,"Thailand/16681/1984, Concentration 99.9 uM, Number of replicates 2.0, Standard deviation 0.008623919554905093 %",5.27%
Cc1cc(CO)c2cccc(CC(=O)NCC(N)=O)c2n1,inhibition,"Thailand/16681/1984, Concentration 49.95 uM, Number of replicates 2.0, Standard deviation 1.3653333333441007 %",-7.85%
same,inhibition,"Thailand/16681/1984, Concentration 99.9 uM, Number of replicates 2.0, Standard deviation 0.5261932884148693 %",-6.61%
Cc1cc(N)cc(CNc2cccc3c(CO)cc(C)nc23)c1,inhibition,"Thailand/16681/1984, Concentration 49.95 uM, Number of replicates 2.0, Standard deviation 2.268676515546947 %",34.9%
same,inhibition,"Thailand/16681/1984, Concentration 99.9 uM, Number of replicates 2.0, Standard deviation 1.0884002159453274 %",63.5%
Cc1cc(CO)c2cccc(NCc3ccc(C(N)=O)cc3)c2n1,inhibition,"Thailand/16681/1984, Concentration 49.95 uM, Number of replicates 2.0, Standard deviation 1.5291755401543807 %",1.6%
same,inhibition,"Thailand/16681/1984, Concentration 99.9 uM, Number of replicates 2.0, Standard deviation 0.4954793626184345 %",6.67%
Cc1cc(CO)c2cccc(Cc3cccc(C(=O)NCc4ccc(C(N)=O)cc4)c3)c2n1,inhibition,"Thailand/16681/1984, Concentration 49.95 uM, Number of replicates 2.0, Standard deviation 1.5788782649320652 %",-6.46%
same,inhibition,"Thailand/16681/1984, Concentration 99.9 uM, Number of replicates 2.0, Standard deviation 2.3363374645660926 %",-3.45%
Cc1cc(CO)c2cccc(NCc3ccc(S(N)(=O)=O)cc3)c2n1,inhibition,"Thailand/16681/1984, Concentration 49.95 uM, Number of replicates 2.0, Standard deviation 1.2377055953825635 %",8.26%
same,inhibition,"Thailand/16681/1984, Concentration 99.9 uM, Number of replicates 2.0, Standard deviation 1.691711110367126 %",17.2%
